# Test results reported in PMC8384837, “Expanding the binding specificity for RNA recognition by a PUF domain”.
# Numbering of substitutions follows the chain as printed.
# Legend:
# Assay in all cases: yeast three-hybrid, YBZ-1, SC-Leu-His + 0.5 mM 3-AT, 4 days
# Details in all cases: tags: N-Gal4 AD-HA kept; label: inside an RPR1-promoter hybrid RNA with tandem MS2 sites; ssRNA
# PUM1 PUF domain R5-RHG = PUM1 PUF domain R5-RHG (Homo sapiens, UniProt Q14671 828-1176, C1007R;R1008H;Q1011G)
# How it was run: (§1)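 Repeat regions from input (SC-Leu) and selection (SC-Leu-His + 0.5 mM 3-AT) plates were PCR-amplified and Illumina-sequenced after four days of growth. The cells were strain YBZ-1 with a LexA–MS2 coat fusion and a HIS3 reporter, co-expressing Pumilio-1 PUF domain libraries and matching RNA elements from a centromeric plasmid. The interaction score is the log change in variant frequency from input to selection, taken in log2 with a pseudocount of 1 for absent variants.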
# PUM1 PUF domain R7-RML = PUM1 PUF domain R7-RML (Homo sapiens, UniProt Q14671 828-1176, S1079R;N1080M;E1083L)
# How it was run: as §1
# PUM1 PUF domain R3-LSR = PUM1 PUF domain R3-LSR (Homo sapiens, UniProt Q14671 828-1176, C935L;R936S;Q939R)
# How it was run: as §1
# PUM1 PUF domain R3-LFA = PUM1 PUF domain R3-LFA (Homo sapiens, UniProt Q14671 828-1176, C935L;R936F;Q939A)
# How it was run: as §1
# PUM1 PUF domain R1-RRK = PUM1 PUF domain R1-RRK (Homo sapiens, UniProt Q14671 828-1176, S863R;Q867K)
# How it was run: as §1
# PUM1 PUF domain R6-GFA = target: T1, PUM1 PUF domain R6-GFA (Homo sapiens, UniProt Q14671 828-1176, N1043G;Y1044F;Q1047A)
# T1 sequence: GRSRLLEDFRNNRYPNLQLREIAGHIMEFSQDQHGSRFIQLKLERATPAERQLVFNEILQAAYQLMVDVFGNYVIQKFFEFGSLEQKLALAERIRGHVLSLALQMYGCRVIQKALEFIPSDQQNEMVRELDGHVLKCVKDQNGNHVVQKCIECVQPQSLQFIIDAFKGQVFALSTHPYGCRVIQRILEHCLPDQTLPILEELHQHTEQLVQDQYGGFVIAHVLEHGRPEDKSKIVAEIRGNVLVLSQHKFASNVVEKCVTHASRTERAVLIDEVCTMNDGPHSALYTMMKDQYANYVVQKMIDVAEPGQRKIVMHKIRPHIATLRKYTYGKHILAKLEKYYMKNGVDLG
# How it was run: as §1
# PUM1 PUF domain R6-MYS = target: T2, PUM1 PUF domain R6-MYS (Homo sapiens, UniProt Q14671 828-1176, N1043M;Q1047S)
# T2 sequence: T1 sequence with G216M, F217Y, A220S
# How it was run: as §1
# PUM1 PUF domain R5-PMG = PUM1 PUF domain R5-PMG (Homo sapiens, UniProt Q14671 828-1176, C1007P;R1008M;Q1011G)
# How it was run: as §1
# PUM1 PUF domain R8-RHE = PUM1 PUF domain R8-RHE (Homo sapiens, UniProt Q14671 828-1176, N1122R;Y1123H;Q1126E)
# How it was run: as §1
# PUM1 PUF domain R4-NFS = PUM1 PUF domain R4-NFS (Homo sapiens, UniProt Q14671 828-1176, H972F;Q975S)
# How it was run: as §1
sequence,measurement,setting,value
GGCUAGAACUAGUGGAUCCCCCGGCGCCCGGCGGCUCGAGCCCGGGUAAGUGUCAAUAGUCUGCAUGCCGCCGGGCGCCAUGCCUGCAGGUCGACUCUAGAAAACAUG,binding signal,PUM1 PUF domain R5-RHG,5.64 log2 enrichment (interaction score)
GGCUAGAACUAGUGGAUCCCCCGGCGCCCGGCGGCUCGAGCCCGGGUAAGUUUAAAUAGUCUGCAUGCCGCCGGGCGCCAUGCCUGCAGGUCGACUCUAGAAAACAUG,binding signal,PUM1 PUF domain R7-RML,2.71 log2 enrichment (interaction score)
GGCUAGAACUAGUGGAUCCCCCGGCGCCCGGCGGCUCGAGCCCGGGUAAGUGUAAGUAGUCUGCAUGCCGCCGGGCGCCAUGCCUGCAGGUCGACUCUAGAAAACAUG,binding signal,PUM1 PUF domain R3-LSR,5.61 log2 enrichment (interaction score)
same,binding signal,PUM1 PUF domain R3-LFA,4.36 log2 enrichment (interaction score)
GGCUAGAACUAGUGGAUCCCCCGGCGCCCGGCGGCUCGAGCCCGGGUAAGUGUAAAUUGUCUGCAUGCCGCCGGGCGCCAUGCCUGCAGGUCGACUCUAGAAAACAUG,binding signal,PUM1 PUF domain R1-RRK,2.68 log2 enrichment (interaction score)
GGCUAGAACUAGUGGAUCCCCCGGCGCCCGGCGGCUCGAGCCCGGGUAAGUGUAAAUAGUCUGCAUGCCGCCGGGCGCCAUGCCUGCAGGUCGACUCUAGAAAACAUG,binding signal,PUM1 PUF domain R5-RHG,2.92 log2 enrichment (interaction score)
same,binding signal,PUM1 PUF domain R6-GFA,2.37 log2 enrichment (interaction score)
same,binding signal,PUM1 PUF domain R6-MYS,4.63 log2 enrichment (interaction score)
same,binding signal,PUM1 PUF domain R5-PMG,0.4 log2 enrichment (interaction score)
same,binding signal,PUM1 PUF domain R8-RHE,2.1 log2 enrichment (interaction score)
GGCUAGAACUAGUGGAUCCCCCGGCGCCCGGCGGCUCGAGCCCGGGUAAGCGUAAAUAGUCUGCAUGCCGCCGGGCGCCAUGCCUGCAGGUCGACUCUAGAAAACAUG,binding signal,PUM1 PUF domain R8-RHE,3.02 log2 enrichment (interaction score)
GGCUAGAACUAGUGGAUCCCCCGGCGCCCGGCGGCUCGAGCCCGGGUAAGUGUAAAUCGUCUGCAUGCCGCCGGGCGCCAUGCCUGCAGGUCGACUCUAGAAAACAUG,binding signal,PUM1 PUF domain R1-RRK,2.94 log2 enrichment (interaction score)
GGCUAGAACUAGUGGAUCCCCCGGCGCCCGGCGGCUCGAGCCCGGGUAAGUGUUAAUAGUCUGCAUGCCGCCGGGCGCCAUGCCUGCAGGUCGACUCUAGAAAACAUG,binding signal,PUM1 PUF domain R5-RHG,5.88 log2 enrichment (interaction score)
same,binding signal,PUM1 PUF domain R5-PMG,3.73 log2 enrichment (interaction score)
GGCUAGAACUAGUGGAUCCCCCGGCGCCCGGCGGCUCGAGCCCGGGUAAGUGUAAUUAGUCUGCAUGCCGCCGGGCGCCAUGCCUGCAGGUCGACUCUAGAAAACAUG,binding signal,PUM1 PUF domain R3-LSR,4.8 log2 enrichment (interaction score)
same,binding signal,PUM1 PUF domain R3-LFA,2.26 log2 enrichment (interaction score)
GGCUAGAACUAGUGGAUCCCCCGGCGCCCGGCGGCUCGAGCCCGGGUAAGUGUAUAUAGUCUGCAUGCCGCCGGGCGCCAUGCCUGCAGGUCGACUCUAGAAAACAUG,binding signal,PUM1 PUF domain R4-NFS,3.51 log2 enrichment (interaction score)
